Experimental data reported in article PMC4336329 (PLoS ONE, 2015).
Out of some 310,000 compounds screened, about 14,000 (4.5%) showed an effect of 50% or more. Effects have a minus sign here. For the sample, strong results were picked, then their nearest neighbours and some compounds at random.

What follows are molecules tested against human ether-à-go-go-related gene (hERG) potassium channel (human, UniProt Q12809) (assay: primary screen, population patch clamp on CHO cells stably expressing hERG; higher = less effect of the substance).
Chain of human ether-à-go-go-related gene (hERG) potassium channel (Q12809 whole entry, looked up): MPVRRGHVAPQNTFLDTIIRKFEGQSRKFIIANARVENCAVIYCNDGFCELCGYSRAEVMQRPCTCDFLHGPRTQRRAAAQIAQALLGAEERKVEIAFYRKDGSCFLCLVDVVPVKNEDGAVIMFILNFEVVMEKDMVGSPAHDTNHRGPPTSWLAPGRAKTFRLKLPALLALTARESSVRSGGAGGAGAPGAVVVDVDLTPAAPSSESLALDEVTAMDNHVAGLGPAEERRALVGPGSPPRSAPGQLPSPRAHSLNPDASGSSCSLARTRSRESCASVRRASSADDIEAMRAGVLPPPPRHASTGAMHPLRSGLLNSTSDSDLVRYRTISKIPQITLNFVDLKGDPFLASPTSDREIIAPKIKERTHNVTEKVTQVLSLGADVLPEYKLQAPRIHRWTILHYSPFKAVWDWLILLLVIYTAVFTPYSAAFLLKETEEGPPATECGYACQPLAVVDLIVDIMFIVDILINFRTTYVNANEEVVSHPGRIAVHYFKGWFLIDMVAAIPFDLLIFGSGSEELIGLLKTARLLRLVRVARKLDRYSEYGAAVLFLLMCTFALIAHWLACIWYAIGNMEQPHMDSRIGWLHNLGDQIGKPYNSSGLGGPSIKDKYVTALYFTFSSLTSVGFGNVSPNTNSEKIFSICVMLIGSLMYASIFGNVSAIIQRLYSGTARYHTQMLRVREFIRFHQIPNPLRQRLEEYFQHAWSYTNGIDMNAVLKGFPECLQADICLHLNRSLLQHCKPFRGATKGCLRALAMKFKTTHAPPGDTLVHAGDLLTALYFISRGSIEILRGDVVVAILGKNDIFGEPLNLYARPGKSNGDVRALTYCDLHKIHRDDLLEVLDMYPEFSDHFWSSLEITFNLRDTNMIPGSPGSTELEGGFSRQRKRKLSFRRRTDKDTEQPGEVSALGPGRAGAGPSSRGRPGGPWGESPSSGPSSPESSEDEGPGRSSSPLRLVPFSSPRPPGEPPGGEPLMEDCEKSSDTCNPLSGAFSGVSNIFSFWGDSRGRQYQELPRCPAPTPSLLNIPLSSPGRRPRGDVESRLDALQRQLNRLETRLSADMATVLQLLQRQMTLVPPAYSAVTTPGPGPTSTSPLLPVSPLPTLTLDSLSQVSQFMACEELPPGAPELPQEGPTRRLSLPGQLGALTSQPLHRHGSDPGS
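Further: peak tail current of the secondary pulse compared with the same well before compound.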

SMILES | hERG current change (%, negative = inhibition) at 10uM
O=C(N/C(=C\c1cccs1)C(=O)N1CCOCC1)c1ccco1 | 0.17%
CCCSC1=C(C#N)C(c2cccs2)CC(=O)N1 (centres unmarked) | 3.24%
O=C(NC(=S)NC1CCSC1=O)c1cccs1 (centres unmarked) | 15.9%
COCC(O)CSc1c([N+](=O)[O-])nc(C)n1Cc1ccc(OC)c([N+](=O)[O-])c1 (centres unmarked) | -2.82%
CCCCOC(=O)c1ccc(NC(=O)C(=O)NCCN(CC)CC)cc1 | -73.2%
COc1cccc(C(=O)C2CN(C)CC2c2ccc(Cl)cc2)c1 (centres unmarked) | -66.4%
O=C(NCC(c1ccco1)N1CCCC1)c1ccccc1Sc1ccc(C(F)(F)F)cc1[N+](=O)[O-] (centres unmarked) | -55.4%
CN(C)CCCN(C(=O)c1ccco1)c1nc2ccc(Br)cc2s1.Cl | -71.8%
CC(CNC(=O)c1cc(COc2c(F)cccc2F)on1)Oc1cccnc1 (centres unmarked) | -18.6%
CCOc1ccc(Oc2ccc(C(F)(F)F)cc2NC(=O)C2=COCCO2)cc1 | 13.6%
O=C(CN(Cc1ccccc1Cl)C(=O)c1csnn1)NC1CCCC1 | -13.6%
O=C(NCc1ccncc1)c1cccc(S(=O)(=O)Nc2ccc(SC(F)F)cc2)c1 | -3.21%
CCCCOC(=O)Cn1c(=O)oc2ccc(C)cc21 | 5.97%
CC[C@]12CCCN3CCc4c(n(c5ccccc45)[C@](O)(C(=O)OC)C1)[C@@H]32 | -72.4%
COC(=O)N1CCN(c2ccc(OC)cc2)CC1 | 4.33%
O=c1c2[nH]c3ccccc3c2ncn1CCN1CCOCC1 | 4.87%
CCOc1ccc2c(c1)nc(C)n2C | 11.7%
O=C(N1CCOCC1)N1CCC(n2nnc3cc(F)ccc32)CC1 | -7.65%
NS(=O)(=O)c1ccc(NCc2cc(Cl)ccc2OCc2ccccc2F)cc1 | -2.13%
Cc1csc(N2CCCC2c2nc3cc(Cl)c(N4CCCCC4)cc3n2CCOCCO)n1 (centres unmarked) | -47.3%
CCN1C(=S)N[C@@H](c2ccccc2)C(C(=O)OC)=C1C | 14.8%
O=[N+]([O-])c1ccc(S(=O)(=O)NCC(c2cccnc2)N2CCc3ccccc3C2)cc1 (centres unmarked) | -35.6%
Cc1ccc(OCCN2CCN(C)CC2)c([N+](=O)[O-])c1.O=C(O)C(=O)O | 6%
O=C(NCC1CCCO1)c1ccccc1-c1nc(-c2ccc(F)cc2)no1 (centres unmarked) | -31.1%
Cc1ccc(NC(=S)N(CCN2CCOCC2)Cc2cc3cc4c(cc3[nH]c2=O)OCCO4)cc1 | -14.3%
CC(=O)c1c(O)cc(C)oc1=O | 25.5%
CC(C(=O)NCCCn1ccnc1)(c1ccccc1)c1ccccc1.Cl | -73.1%
CCC1Oc2ccc(C)cc2N(CC(=O)N2CCOCC2)C1=O (centres unmarked) | 4.58%
Br.CCCCCCn1ccc(=N)cc1 | 1.66%
